PubChem BioAssay (NCATS)
Several values for one entry are separate records, joined by “and”; a condition that tells them apart may be missing. Identical values can stand only once. Results filed as inconclusive are left out. Some compounds were tested as several samples or in several runs, with calls that do not always agree. Activity calls are given as the source filed them. The call rests on the fitted dose curve; in most records, active means well fitted curve in the direction sought with a large enough effect; inconclusive means small, poorly fitted or top-dose-only effect, or another doubt; inactive means no such curve, though single readings can be large; an effect the other way counts as inactive or inconclusive.

How the values were obtained:
[1] = Quantitative High-Throughput drug screen in 47 multiple myeloma cell lines against the NCATS MIPE library collection: KMS21BM_JCRB cell viability assay (AID 1918974); conditions: ATP luminescence, 48 h; viability: at 45.8 µM unless noted; further: potency means the concentration at half of the fitted maximal effect
In short: (§1)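 Myeloma cells (500 per well) were exposed to MIPE 4.0 compounds by pin transfer and incubated 48 hours at 37C, 5% CO2. Viability was read as ATP by CellTiter-Glo luminescence, normalised to DMSO (100%) and media-only (0%) wells.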

[2] = Quantitative High-Throughput drug screen in 47 multiple myeloma cell lines against the NCATS MIPE library collection: KMS26_JCRB cell viability assay (AID 1918975); further: nearly all actives have a fitted effect of over 45% in size; further: potency means the concentration at half of the fitted maximal effect
In short: (§2)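 Luminescent ATP measurement with CellTiter-Glo gives viability, scaled between DMSO-only wells (100%) and media-only wells (0%). Cells, 500 per well, faced library compounds for 48 hours at 37C.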

[3] = Quantitative High-Throughput drug screen in 47 multiple myeloma cell lines against the NCATS MIPE library collection: MOLP8_DSMZ cell viability assay (AID 1918977); further: nearly all actives have a fitted effect of over 45% in size; further: potency means the concentration at half of the fitted maximal effect
In short: (§3)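 qHTS format: cells plated (500/well), pin-dosed with MIPE 4.0 compounds, kept 48 h at 37 °C. Readout was CellTiter-Glo luminescence, median RLU.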

[4] = Quantitative High-Throughput drug screen in 47 multiple myeloma cell lines against the NCATS MIPE library collection: NCIH929_DSMZ cell viability assay (AID 1918978); further: nearly all actives have a fitted effect of over 35% in size; further: potency means the concentration at half of the fitted maximal effect
In short: as §3

[5] = Quantitative High-Throughput drug screen in 47 multiple myeloma cell lines against the NCATS MIPE library collection: OCIMY1_PLB cell viability assay (AID 1918979); further: nearly all actives have a fitted effect of over 35% in size; further: potency means the concentration at half of the fitted maximal effect; on viability: series mostly up to about 46 µM
In short: as §3

[6] = Quantitative High-Throughput drug screen in 47 multiple myeloma cell lines against the NCATS MIPE library collection: MM1S_ATCC cell viability assay (AID 1918980); further: potency means the concentration at half of the fitted maximal effect; nearly all actives have a fitted effect of over 45% in size
In short: as §3

[7] = Quantitative High-Throughput drug screen in 47 multiple myeloma cell lines against the NCATS MIPE library collection: OCIMY5_PLB cell viability assay (AID 1918988); further: nearly all actives have a fitted effect of over 65% in size; further: potency means the concentration at half of the fitted maximal effect
In short: as §3

[8] = Quantitative High-Throughput drug screen in 47 multiple myeloma cell lines against the NCATS MIPE library collection: OPM1_PLB cell viability assay (AID 1918989); further: nearly all actives have a fitted effect of over 40% in size; further: potency means the concentration at half of the fitted maximal effect
In short: as §3

[9] = Quantitative High-Throughput drug screen in 47 multiple myeloma cell lines against the NCATS MIPE library collection: SKMM1_PLB cell viability assay (AID 1919863); conditions: SKMM1 myeloma viability, CellTiter-Glo ATP, 48 h; viability: stronger effect = lower value; further: nearly all actives have a fitted effect of over 35% in size; further: potency means the concentration at half of the fitted maximal effect; on viability: series mostly up to about 46 µM
In short: as §3

[10] = Quantitative High-Throughput drug screen in 47 multiple myeloma cell lines against the NCATS MIPE library collection: XG6_PLB cell viability assay (AID 1919865); further: nearly all actives have a fitted effect of over 40% in size; further: potency means the concentration at half of the fitted maximal effect
In short: as §3

[11] = Quantitative High-Throughput drug screen in 47 multiple myeloma cell lines against the NCATS MIPE library collection: KMS20_JCRB cell viability assay (AID 1918973); further: nearly all actives have a fitted effect of over 45% in size; further: potency means the concentration at half of the fitted maximal effect
In short: as §1

[12] = Quantitative High-Throughput drug screen in 47 multiple myeloma cell lines against the NCATS MIPE library collection: LP1_DSMZ cell viability assay (AID 1918982); further: nearly all actives have a fitted effect of over 35% in size; further: potency means the concentration at half of the fitted maximal effect
In short: as §3

[13] = Quantitative High-Throughput drug screen in 47 multiple myeloma cell lines against the NCATS MIPE library collection: KMS28PE_JCRB cell viability assay (AID 1918983); further: nearly all actives have a fitted effect of over 35% in size; further: potency means the concentration at half of the fitted maximal effect
In short: as §3

[14] = Quantitative High-Throughput drug screen in 47 multiple myeloma cell lines against the NCATS MIPE library collection: OCIMY7_PLB cell viability assay (AID 1918987); further: potency means the concentration at half of the fitted maximal effect; nearly all actives have a fitted effect of over 65% in size
In short: as §3

[15] = Quantitative High-Throughput drug screen in 47 multiple myeloma cell lines against the NCATS MIPE library collection: U266_ATCC cell viability assay (AID 1919864); further: nearly all actives have a fitted effect of over 35% in size; further: potency means the concentration at half of the fitted maximal effect
In short: as §3

[16] = Quantitative High-Throughput drug screen in 47 multiple myeloma cell lines against the NCATS MIPE library collection: KMS12PE_JCRB cell viability assay (AID 1918972); further: series mostly up to about 46 µM; nearly all actives have a fitted effect of over 30% in size
In short: as §2

[17] = Quantitative High-Throughput drug screen in 47 multiple myeloma cell lines against the NCATS MIPE library collection: MM1R_ATCC cell viability assay (AID 1918981); further: nearly all actives have a fitted effect of over 35% in size; further: potency means the concentration at half of the fitted maximal effect
In short: as §3

[18] = Quantitative High-Throughput drug screen in 47 multiple myeloma cell lines against the NCATS MIPE library collection: L363_DSMZ cell viability assay (AID 1918984); further: nearly all actives have a fitted effect of over 40% in size
In short: as §3

[19] = Quantitative High-Throughput drug screen in 47 multiple myeloma cell lines against the NCATS MIPE library collection: KMS34_JCRB cell viability assay (AID 1918985); further: nearly all actives have a fitted effect of over 40% in size
In short: as §3

[20] = Quantitative High-Throughput drug screen in 47 multiple myeloma cell lines against the NCATS MIPE library collection: MMM1_PLB cell viability assay (AID 1918976)
In short: as §3

CC[C@H](Nc1ncnc2nc[nH]c12)c1nc2cccc(F)c2c(=O)n1-c1ccccc1
inactive: Potency [1]
active: Potency [2] 13.2 µM | Potency [3] 23.5 µM | Potency [4] 8.33 µM | Potency [5] 16.6 µM | Potency [6] 0.118 µM | Potency [7] 20.9 µM | Potency [8] 14.8 µM | Potency [9] 16.6 µM | Potency [10] 13.2 µM

O=C(NOC[C@H](O)CO)c1ccc(F)c(F)c1Nc1ccc(I)cc1F
active: Potency [11] 66.2 nM | Potency [1] 0.0296 µM | Potency [4] 0.059 µM | Potency [6] 16.6 µM | Potency [13] 2.96 µM | Potency [14] 0.0148 µM | Potency [8] 1.48 µM | Potency [15] 16.6 µM | Potency [10] 0.0074 µM
inactive: Potency [2] | Potency [5] | Potency [12] | Potency [7]

CCCCCCCc1ccc(CCc2cccc(O)c2C(=O)O)cc1
inactive: Potency [16] | Potency [5] | Potency [13] | Potency [18] | Potency [19] | Potency [15]
active: Potency [17] 8.33 µM | Potency [12] 16.6 µM | Potency [7] 16.6 µM

Nc1nc2c(ncn2COCCO)c(=O)[nH]1
inactive: Potency [11] | Potency [2] | Potency [3] | Potency [4] | Potency [12] | Potency [13] | Potency [19] | Potency [7] | Potency [8] | viability [9] 125% | Potency [15] | Potency [10]

c1ccc([C@H]2CN3CCSC3=N2)cc1
active: Potency [10] 23.5 µM
inactive: Potency [1] | Potency [2] | Potency [4] | Potency [5] | Potency [17] | Potency [12] | Potency [13] | Potency [19] | Potency [7] | viability [9] 159% | Potency [15]

COc1ccccc1[C@H](c1cccc2ccccc12)[C@@](C)(C#N)C(=O)N1CCC(c2cccc(C(F)(F)F)c2)CC1
active: Potency [11] 1180 nM | Potency [1] 9.35 µM | Potency [2] 7.43 µM | Potency [4] 3.72 µM | Potency [6] 5.9 µM | Potency [17] 4.69 µM | Potency [13] 4.18 µM | Potency [14] 5.9 µM | Potency [7] 4.69 µM | Potency [9] 5.9 µM | Potency [10] 4.69 µM

Cc1[nH]c(=O)c(C#N)cc1-c1ccncc1
active: Potency [4] 10.5 µM | Potency [8] 16.6 µM | Potency [10] 5.9 µM
inactive: Potency [2] | Potency [5] | Potency [17] | Potency [13] | Potency [19] | viability [9] 106%

CC(C)(Sc1ccc(CCN(CCCCC2CCCCC2)C(=O)NC2CCCCC2)cc1)C(=O)O
inactive: Potency [4] | Potency [10]
active: Potency [20] 18.7 µM | Potency [6] 4.18 µM | Potency [17] 23.5 µM | Potency [12] 16.6 µM | Potency [13] 8.33 µM | Potency [9] 14.8 µM | Potency [15] 16.6 µM

CS(=O)(=O)c1ccc(C(=O)Nc2ccc(Cl)c(-c3ccccn3)c2)c(Cl)c1
inactive: Potency [2] | Potency [3] | Potency [17] | Potency [12] | Potency [13] | Potency [19] | viability [9] 129%
active: Potency [4] 2.96 µM | Potency [14] 14.8 µM

COc1cc2c(cc1OC)CN(CCc1ccc(NC(=O)c3cccc4c(=O)c5cccc(OC)c5[nH]c34)cc1)CC2
inactive: Potency [12] | Potency [19]
active: Potency [20] 20.9 µM | Potency [6] 2.64 µM | Potency [15] 9.35 µM

CC(C=CC1=C(C)CCCC1(C)C)=CC=CC(C)=CC(=O)O
inactive and 9.35 µM (active): Potency [13]
active: Potency [4] 18.7 µM and 6.62 µM | Potency [6] 0.526 µM | Potency [17] 14.8 µM | Potency [7] 14.8 µM | Potency [8] 8.33 µM | Potency [9] 14.8 µM | Potency [15] 2.09 µM | Potency [10] 935 nM and 5.26 µM
inactive: Potency [2] | Potency [5] | Potency [12]
